Screening results as filed in PubChem BioAssay.
Nrf2 activator = qHTS of Nrf2 Activators. AID 624171, 2012. Potency, µM (top dose mostly 46.1 µM), usual class: activators. hit rate 0.31% among 410,000. AREc32 ARE-luciferase reporter (MCF7-derived line), luminescence, 24 h; further: nearly all actives have a fitted effect of over 65% in size
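For detection, Steady-Glo was added and plates sat 30 min at RT; before that, AREc32_Fluc cells grown overnight in OPTI-MEM/5% FBS had been treated with 23 nL compound for 24 hr at 37 deg C.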
ERG Ets-DNA blk = qHTS for Small Molecule Inhibitors of the ERG Ets/DNA interaction. Transcriptional regulator ERG (Homo sapiens), P11308. fluorescence polarization, His-ERG Ets domain / labelled DNA. Potency, µM (highest dose often 76.9 µM), actives largely listed as inhibitors. hit rate 0.028% among 370,000. AID 624246, 2012; active means well fitted inhibition curve with a large enough effect in the polarisation, with a control signal flat; inconclusive means small, poorly fitted or top-dose-only effect, or effect the other way, or a change in a side signal; inactive means no such curve, though single readings can be large or run the other way; the % refers to the polarisation;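 further: polarization taken with two DNA probes labelled with fluorescein and Texas red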
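His-tagged ERG Ets domain (1 uM in the protein solution; 300mM KCl, 50mM Tris-HCl, 1mM EDTA, 1mM DTT, pH 7.5) received compound, then a probe mix of 5 nM fluorescein-DNA and 100nM Texas-615-DNA. Fluorescence polarization was read for both dyes.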
Nrf2 block = Nrf2 qHTS screen for inhibitors. A549 ARE-Fluc reporter, luciferase luminescence, 18-24 h. Potency, µM (series often up to 46 µM), actives largely listed as inhibitors. hit rate 2.1% among 360,000. AID 504444, 2011; further: nearly all actives have a fitted effect of over 60% in size
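Quantitative HTS in A549 cells stably bearing an antioxidant response element-firefly luciferase construct. Inhibition of Nrf2-driven transcription was scored by luminescence after 18-24 h of compound exposure at 37 °C.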
A549 viability = Nrf2 qHTS screen for inhibitors: counterscreen for cytotoxicity | A549 ARE-Fluc cells, CellTiter-Fluor viability, 18-24 h | Potency, µM (series often up to 46 µM), usual class: inhibitors | hit rate 0.16% among 390,000
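Cytotoxicity counterscreen: CellTiter-Fluor fluorescence was measured in A549 ARE_Fluc cells after 18-24 h of compound exposure in a concentration series. The subsequent BugLite luminescent read reports ARE-luciferase activity.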
LDHA block = qHTS assay for inhibitors of human lactate dehydrogenase | activity change, % (values are at about 110 or 230 µM) | L-lactate dehydrogenase A chain (Homo sapiens), P00338 | purified LDHA, NADH/diaphorase-resazurin fluorescence; active compounds read low | hit rate 0.15% among 480,000; in the data active means activity change below about -30%; inconclusive means mostly about -25% to -30%
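Remaining NADH was detected by diaphorase (0.133 mg/mL) converting 37 µM resazurin to fluorescent resorufin, read at 0 and 20 minutes. The preceding 5-minute room-temperature reaction used 2 nM LDHA, 0.2 mM sodium pyruvate and 0.06 mM NADH at pH 7.4.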
ALOX12 inh = Primary qHTS assay for inhibitors of human arachidonate 12S-lipoxygenase (ALOX12): Round 2. AID 1671190, 2021. hit rate 1.1% among 580,000. Polyunsaturated fatty acid lipoxygenase ALOX12 (Homo sapiens), P18054. Potency, µM (series often up to 108 µM), most hits filed as inhibitors. purified 12hLO, xylenol orange hydroperoxide absorbance
Target sequence (P18054 whole entry, looked up): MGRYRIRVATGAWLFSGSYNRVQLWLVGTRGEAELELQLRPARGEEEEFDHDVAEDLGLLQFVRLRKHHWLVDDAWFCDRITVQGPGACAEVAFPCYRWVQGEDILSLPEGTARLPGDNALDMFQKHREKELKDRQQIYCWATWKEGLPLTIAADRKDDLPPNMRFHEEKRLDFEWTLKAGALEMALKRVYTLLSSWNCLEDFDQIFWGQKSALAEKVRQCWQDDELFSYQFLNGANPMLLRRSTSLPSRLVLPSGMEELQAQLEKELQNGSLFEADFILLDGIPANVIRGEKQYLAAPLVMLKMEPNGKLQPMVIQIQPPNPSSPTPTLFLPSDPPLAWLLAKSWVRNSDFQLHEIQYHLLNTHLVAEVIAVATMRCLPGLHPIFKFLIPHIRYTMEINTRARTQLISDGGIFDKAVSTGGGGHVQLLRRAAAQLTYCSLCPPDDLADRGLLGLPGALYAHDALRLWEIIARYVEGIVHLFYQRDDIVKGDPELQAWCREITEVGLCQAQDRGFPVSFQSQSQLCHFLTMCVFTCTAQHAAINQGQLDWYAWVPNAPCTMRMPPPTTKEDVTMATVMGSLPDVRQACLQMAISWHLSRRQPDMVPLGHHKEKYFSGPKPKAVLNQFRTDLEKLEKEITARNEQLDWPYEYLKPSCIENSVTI
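Purified human 12hLO at 150 nM in 25 mM Hepes, 0.01% Triton X-100, pH 7.0, preincubated 15 min at room temperature with compound. Reaction started with 40 uM arachidonic acid, 30 min at room temperature. Hydroperoxide measured by Fe-xylenol orange, 573/405 nm absorbance ratio.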
Hits are given with their value; i = inactive; ? = inconclusive; nt = no result given; [ ] = dose if it differs, or a comment. Hits are enriched below; roughly 2.7% of the tested compounds scored in any of these assays. Unless noted, the call rests on the fitted dose curve; in most records, active means well fitted curve in the direction sought with a large enough effect; inconclusive means small, poorly fitted or top-dose-only effect, or another doubt; inactive means no such curve, though single readings can be large; an effect the other way counts as inactive or inconclusive.

SMILES	Nrf2 activator	ERG Ets-DNA blk	Nrf2 block	A549 viability	LDHA block	ALOX12 inh
O=C(NCC#Cc1cccc(C(F)(F)F)c1)NC1CCN(Cc2ccccn2)CC1	nt	nt	nt	nt	i	i
NS(=O)(=O)c1ccc(-c2ccc(C=C3C(=O)c4ccccc4C3=O)o2)cc1	i	i	i	i	i	i
Cc1ccc(CN(C(=O)c2cc3ccccc3[nH]2)C(C)C)o1	nt	nt	nt	nt	i	?
CCN(CC)S(=O)(=O)c1cc(-c2nnc(-c3ccc(Br)cc3)o2)ccc1Cl	i	i	21µM	i	i	i
Cc1ccc(C(=O)/C=C/c2ccc(Br)cc2F)o1	nt	nt	nt	nt	i	?
N#C/C(=C/c1cc(Br)ccc1OC(F)F)c1ccccn1	nt	nt	nt	nt	i	?
CCC(C)NCCCOc1ccc(Cl)cc1C(C)(C)C (stereo not given)	i	i	i	i	-41	?
CN(C)C(=O)c1ccc(NC(=O)COC(=O)C2(c3ccccc3)CCCC2)cc1	i	i	16.4µM	i	i	?
COCCn1cnnc1SC(C)c1ccc(F)cc1 (stereo not given)	nt	nt	nt	nt	i	?
O=[N+]([O-])c1ccc(S(=O)(=O)NCCN2CCOCC2)cc1	i	i	i	i	i	i
O=S(=O)(c1cc(F)ccc1F)N1CCN(Cc2cccc3cccnc23)CC1	nt	nt	nt	nt	i	16µM
COc1ccc(CNC(=O)Cc2c(C)c3c(OC(C)=O)cc(OC(C)=O)cc3oc2=O)cc1	nt	nt	nt	nt	i	?
CC(=O)Nc1ccc(Oc2sc(C(=O)c3ccccc3)c(N)c2C#N)cc1	8.9µM	i	nt	?	i	?
COc1cccc(CNC(=O)c2c(C)oc3ccn(Cc4ccc(F)cc4)c(=O)c23)c1	nt	nt	nt	nt	nt	i
O=C(CSc1nc2ccccc2c(=O)n1CCCN1CCOCC1)Nc1cccc(S(=O)(=O)N2CCCCCC2)c1	i	i	23µM	?	i	i
c1ccc(-n2nnnc2CSc2nnc(N3CCCCC3)n2-c2ccccc2)cc1	nt	nt	nt	nt	i	?
NS(=O)(=O)c1ccc(S(=O)(=O)N2CCN(c3nc(-c4ccccc4)nc4ccccc34)CC2)cc1	nt	nt	23.1µM	i	i	nt
COc1cc(CNCC2CCNCC2)ccc1OCc1ccccc1Cl	nt	nt	nt	nt	i	?
COc1ccc(-c2cc(-c3ccc4cn[nH]c4c3)cn3cncc23)cc1	nt	nt	nt	nt	nt	8.91µM
O=C1C=C(C2CCCCC2)C(=O)c2ccccc21	i	i	i	i	i	45µM
COC[C@H]1CCCN1C(=O)C[C@@H]1O[C@H](CNS(=O)(=O)c2ccccc2)[C@@H](O)[C@H]1O	nt	nt	nt	nt	nt	40µM
COc1ccc(C(=O)NC(=S)Nc2ccc3c4c(cccc24)CC3)cc1OC	i	i	7.31µM	i	i	?
Oc1c(Cl)cc(CN2CCOCC2)c2cccnc12	i	i	?	?	i	?
CCN1CCN(c2nc(Nc3cccc(OC)c3)nc(N)c2[N+](=O)[O-])CC1	i	i	i	?	i	i
CCC(=O)Nc1ccc(C)cc1-c1nnc(SCC(=O)Nc2cccc(Cl)c2Cl)[nH]c1=O	nt	nt	nt	nt	i	i
SMILES	Nrf2 activator	ERG Ets-DNA blk	Nrf2 block	A549 viability	LDHA block	ALOX12 inh
O=C(c1ccc(Cl)cc1Cl)N1CCC(c2nc3ccccc3o2)CC1	nt	nt	nt	nt	i	i
COC(=O)c1sc2ccccc2c1N	i	i	i	i	i	35.5µM
CCCCCCC1C(C#N)=C(N)OC2=C1C(=O)CCC2 (stereo not given)	i	i	i	i	i	31.6µM
O=C(CSc1nc2ccccc2c(=O)n1CCCN1CCOCC1)c1ccc2ccccc2c1	nt	nt	nt	nt	i	i
O=C(Nc1ncnc2sc3c(c12)CCC3)c1ccco1	0.79µM	nt	i	i	i	i
N#Cc1c(-c2ccc(F)cc2)cc(-c2ccccc2)nc1SCC(=O)NCC(=O)O	i	i	i	i	-79.6	?
Cc1ccc(-c2cc(C(=O)NC3CC3)c3ccccc3n2)o1	nt	nt	nt	nt	i	13µM
C[C@@H](NC(=O)Nc1ccccc1)c1onc(-c2ccc(F)cc2)c1C(=O)O	nt	nt	nt	nt	nt	63µM
CNC(=S)N1CCN(c2nc(-c3ccc(F)cc3)cs2)CC1	i	i	?	i	i	i
Nc1ccc2c3c(cccc13)C(=O)N(c1ccccc1)C2=O	i	25.1µM	i	i	i	i
COC(=O)c1c[nH]c2c1-c1cc(C(=O)OCc3ccccc3)n(S(=O)(=O)c3ccc(C)cc3)c1C(=O)C2=O	i	i	4.11µM	4.11µM	i	i
CN(C)c1ccc(/C=C/c2ccnc3c(O)cccc23)cc1	nt	nt	nt	nt	i	nt
CCCN(Cc1ccc(F)cc1)Cc1cc(=O)n2c3c(sc2n1)CCCC3	nt	nt	nt	nt	i	?
Cc1nc(N2CCCCC2C)c2c(C)c(C(=O)Nc3cccc(C(F)(F)F)c3)sc2n1 (stereo not given)	i	i	?	i	i	i
Cc1cc(C)c(NC(=O)C2=Cc3sc4c(c3CS2)CCCC4)c(C)c1	nt	nt	nt	nt	i	28.2µM
O=c1[nH][nH]cc1C=Nc1ccccc1O	12.6µM	i	i	i	i	i
C1=C(c2cc(-c3cccc4cn[nH]c34)cn3cncc23)CCOC1	nt	nt	nt	nt	nt	i
Oc1c(CN2CCCC(C(F)(F)F)C2)cc(Cl)c2ccccc12 (stereo not given)	?	i	i	i	i	16µM
Cc1ccc(-c2nnc(Cn3cnc(C#N)n3)o2)cc1	nt	nt	nt	nt	i	i
Cc1cc(C)cc(CN2CCC3(CC2)Cc2ccccc2CNC3=O)c1	nt	nt	nt	nt	nt	i[6.33 µM]
CS(=O)(=O)N1CCc2cc(-c3csc(NC(=O)Cc4cccs4)n3)ccc21	i	i	18µM	i	i	i
COc1ccc(N2CCN(C(=O)CSc3nnnn3-c3ccc4c(c3)OCCO4)CC2)cc1	i	nt	16µM	i	i	i
COC(=O)C(=Cc1ccc(OCc2ccc([N+](=O)[O-])cc2)c(OC)c1)C(=O)OC	8.9µM	i	?	?	i	i
CC(=O)N(C)c1ccc(OCC(O)Cn2c3ccc(Cl)cc3c3cc(Cl)ccc32)cc1 (stereo not given)	i	i	20.6µM	?	i	nt
CCOC(=O)c1cnc(SCC(=O)Nc2cccc(Cl)c2C)nc1N	nt	nt	nt	nt	i	i
Cc1ccc(Nc2nc(C)c(CCC(C)C)c(=O)[nH]2)cc1	i	i	i	i	i	i
Cc1noc2ncnc(N3CCN(c4cccc(Cl)c4)CC3)c12	i	i	?	i	i	i
CCn1c2ccccc2c2cc(CNCC3CCNCC3)ccc21	nt	nt	nt	nt	i	i
